IL-1B inflam inh – qHTS for Inhibitors of Inflammasome Signaling: IL-1-beta AlphaLISA Primary Screen; THP-1 LPS/ATP IL-1B secretion, AlphaLISA, 16 h; hits give low values; activity change, % at 57.5 µM; 360,000 tested, 4.7% active; in the data active = activity change below about -50%; inconclusive = mostly about -30% to -49%
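THP-1 cells pretreated 1 hr with compounds (up to 57.5 uM final), then stimulated with LPS (250 ng/mL final) plus ATP (1.25 mM final); secreted IL-1B measured by AlphaLISA after 16 hr, decreased signal indicating inhibition.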
HT1080 IDH1KD tx – qHTS for induction of synthetic lethality in tumor cells producing 2HG: qHTS for the HT-1080-IDH1KD cell line. HT-1080 IDH1 knockdown viability, ATP luminescence, 48 h. Potency, µM (top dose mostly 46.1 µM), for the others: top-dose activity, negative = toxicity, most hits filed as cytotoxic. 360,000 tested, 2% active;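 also: potency is read from the fitted curve at half-maximal effect; 0% = DMSO wells and -100% = cell-free medium wells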
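IDH1KD HT-1080 cells, 750/well, RPMI + 5% FBS; compound pinned after 2 h settling; 48 h, 37 °C; CellTiter-Glo luminescence; % activity normalised to DMSO and no-cell wells; curves fitted, classed by r2 and efficacy.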
HT1080-NT tox – qHTS for induction of synthetic lethality in tumor cells producing 2HG: qHTS for the HT-1080-NT fibrosarcoma cell line; HT-1080-NT fibrosarcoma viability, CellTiter-Glo ATP luminescence, 48 h; Potency, µM (doses to about 46.1 µM), inactives show top-dose activity, negative = less viability, most hits filed as cytotoxic; 360,000 tested, 1.6% active; AID 686970, 2013;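 also: NT is the 2HG producing partner of a matched IDH1 knockdown line; potency is read from the fitted curve at half-maximal effect; 0% = DMSO-treated cells and -100% = media-only wells without cells; nearly all actives have a fitted effect of over 55% in size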
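A 48-hour cytotoxicity screen used HT-1080-NT cells plated 2 hours before compound delivery. ATP-based CellTiter-Glo luminescence measured viability, normalized to DMSO and no-cell controls.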
DT40 TDP1 CPT – qHTS for Inhibitors of human tyrosyl-DNA phosphodiesterase 1 (TDP1): qHTS in cells in presence of CPT; 420,000 tested, 12% active; Potency, µM (series often up to 46.2 µM), inactives show top-dose activity change, negative = growth inhibition, usual class: inhibitors; chicken DT40 Tdp1-/-;hTDP1 cells + 20 nM CPT, ATP luminescence, 48 h; also: potency is read from the fitted curve at half-maximal effect; nearly all actives have a fitted effect of over 55% in size
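Cell growth measured by CellTiter-Glo luminescence after a minimum 48 h, 37 C compound exposure with 20 nM CPT in Tdp1-knockout DT40 cells stably expressing hTDP1, seeded 400/well; qHTS titration format.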
DT40 TDP1 no CPT – qHTS for Inhibitors of human tyrosyl-DNA phosphodiesterase 1 (TDP1): qHTS in cells in absence of CPT; DT40 Tdp1-/- hTDP1 cells, no CPT, ATP luminescence, 48 h; Potency, µM (series often up to 46.2 µM), for inactives: top-dose activity change, negative = growth inhibition, hits mostly inhibitors; 420,000 tested, 15% active; also: potency is read from the fitted curve at half-maximal effect; nearly all actives have a fitted effect of over 55% in size
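Readout: luminescence from CellTiter-Glo after 30 min in the dark at RT. Cells: DT40 Tdp1-/- with stable hTDP1, 400/well. Exposure: compounds alone, ≥48 hr, 37 °C.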
An asterisk follows results filed as active; ? = inconclusive; · = not tested or not shown. Shown are actives, neighbours in structure and some others; about 19% of the full set was active somewhere. Unless noted, calls follow the shape of the dose curve; as a rule, active = well fitted curve in the direction sought with a large enough effect; inconclusive = small, poorly fitted or top-dose-only effect, or another doubt; inactive = no such curve, though single readings can be large; an effect the other way counts as inactive or inconclusive. Unless noted, % is scaled to controls: 0 for no effect and ±100 for the full control effect.

SMILES	IL-1B inflam inh	HT1080 IDH1KD tx	HT1080-NT tox	DT40 TDP1 CPT	DT40 TDP1 no CPT
O=[N+]([O-])c1ccc(N/N=C2\CC3CC=CC23)c([N+](=O)[O-])c1 (stereo not drawn)	21	-19%	-5%	13µM*	16µM*
O=C(Nc1nc2n(n1)C(c1ccccc1)C=C(c1ccccc1)N2)c1ccc(Cl)c([N+](=O)[O-])c1 (stereo not drawn)	·	·	·	12µM*	12µM*
O=C(c1sccc1Cl)N1CCN(Cc2ccc3c(c2)OCO3)CC1	-81*	-12%	-15%	3%	?
COc1ccc(CCNC(=O)CCCn2c(=S)[nH]c3cc4c(cc3c2=O)OCO4)cc1OC	-13	-1%	1%	-2%	12%
CCOC(=O)C1(CCCc2ccccc2)CCN(C(=O)C2=C(C)OCCO2)CC1	-80*	?	?	?	21µM*
CCN(CC)CCCN(Cc1cc2cc(OC)ccc2[nH]c1=O)C(=O)Nc1ccc(F)cc1	-51*	?	?	16µM*	21µM*
O=C(NC(=S)Nc1ccccc1O)c1ccc(-c2ccc(Cl)cc2)o1	-1	?	?	23µM*	16µM*
CCOc1ccc(N(CCC#N)S(=O)(=O)c2ccc(OC)cc2)cc1	22	?	?	?	?
Cc1ccc(Cl)cc1N1CCN(c2ncnc3onc(C)c23)CC1	·	·	·	6.5µM*	5.8µM*
COc1cccc(C(NC(C)=O)c2nc(-c3cccc(C(C)C)c3)cs2)c1 (stereo not drawn)	-8	-27%	-22%	?	?
COc1ccc2[nH]c(C)c(CCNC(=S)Nc3cccc(C)c3C)c2c1	8	-3%	-7%	?	21µM*
Cc1c(Cl)cccc1NC(=O)CCN1CCN(C)CC1	-13	5%	2%	-30%	18%
COc1cccc(N2C(=O)C(CC(=O)Nc3ccccc3)N(CCc3sccc3C)C2=O)c1 (stereo not drawn)	·	·	·	18µM*	?
COc1cccc(OCC(O)CN2CCN(CCN3C(=O)c4cccc5cccc(c45)C3=O)CC2)c1 (stereo not drawn)	-81*	?	-28%	?	18µM*
Cc1ccc(C)c(NC(=O)CCCn2c(C)c3cnn(-c4ccccc4)c(=O)c3c2C)c1	·	·	·	18µM*	?
COc1ccccc1NCC(=O)N/N=C(\C)c1ccc(Br)s1	-11	-3%	2%	-26%	-5%
CC(C)[C@H](NC(=O)[C@@H]1Cc2ccccc2CN1C(=O)OC(C)(C)C)C(=O)NCC1CCCO1 (stereo partly drawn)	32	14%	6%	3%	4%
COCCNC(=O)CN1CCN(Cc2cccc(Cl)c2)C1=O	18	-5%	2%	-18%	1%
C[C@H]1CN([C@@H](C)CO)C(=O)c2cccc(NS(=O)(=O)c3ccc(Cl)cc3)c2O[C@@H]1CN(C)CC1CCCCC1	16	11%	18%	?	?
O=C(O)c1ccccc1C(=O)NC1CCCc2ccccc21 (stereo not drawn)	-2	11%	16%	-5%	-2%
Cc1ccccc1CSc1nc2cc(C(=O)NC3CCCC3)ccc2c(=O)n1Cc1ccccc1	·	·	·	-1%	-13%
COCCNc1oc(-c2ccccc2Cl)nc1S(=O)(=O)c1ccc(C)cc1	-57*	-1%	2%	?	?
Oc1ccc(CN2CCN(Cc3ccccc3)CC2)c2cccnc12	98	-17%	?	21µM*	?
COc1ccc(Cl)cc1CC=NNC(=O)c1ccncc1	37	19%	4%	9.2µM*	12µM*
COc1ccc2c(c1OC)C(=O)OC2Nc1nc(-c2ccc([N+](=O)[O-])cc2)cs1 (stereo not drawn)	-8	-13%	0%	4%	?
SMILES	IL-1B inflam inh	HT1080 IDH1KD tx	HT1080-NT tox	DT40 TDP1 CPT	DT40 TDP1 no CPT
COC(=O)CCn1cnc2onc(-c3cc(F)cc(F)c3)c2c1=O	·	·	·	19%	-28%
COc1ccc(C(=O)NC(=S)NNC(=O)c2ccc3ccccc3n2)cc1	48	?	-25%	?	18µM*
COc1cc(OC)cc(C(=O)Nc2ccc(S(=O)(=O)N3CCCCC3c3cccnc3)cc2)c1 (stereo not drawn)	·	·	·	?	26µM*
COc1cccc(NC(=O)[C@H](C)NC(=O)N2CCn3c2nc2ccccc23)c1	13	-11%	-16%	-14%	5%
COc1ccc(CCNC(=O)c2cc3c(=O)n4cccc(C)c4nc3n(CC3CCCO3)c2=N)cc1 (stereo not drawn)	-11	0%	-3%	3.3µM*	10µM*
COc1ccc2[nH]cc(CCNc3cc(-c4ccc5c(c4)OCO5)ncn3)c2c1	·	·	·	?	21µM*
CCc1ccc(C(O)c2ncc(-c3ccccc3C(F)(F)F)[nH]2)cc1 (stereo not drawn)	-4	-20%	-10%	29µM*	?
